Results taken from the antibiotic and cytotoxicity screens of Wong et al. (2023).
The whole screen tested about 39,000 compounds, of which about 3,300 (8.5%) were called active. This is one part of a sample in which actives are shown more often than they occur.

These compounds were tested on HepG2 (assay: cytotoxicity call (relative viability < 0.9)). Conditions: 10 µM.
For `C[C@@H]1CN([C@@H](C)CO)C(=O)c2cc(NS(C)(=O)=O)ccc2O[C@H]1CN(C)Cc1ccc(C(F)(F)F)cc1`, the cytotoxicity call was “inactive”. For `C[C@H](CO)N1C[C@H](C)[C@@H](CN(C)C(=O)Nc2ccc3c(c2)OCO3)OCc2ccccc2-c2c(n(C)c3ccccc23)C1=O`, the cytotoxicity call was “inactive”. `Cc1noc(C)c1S(=O)(=O)Nc1ccc2c(c1)C(=O)N([C@@H](C)CO)C[C@@H](C)[C@H](CN(C)S(=O)(=O)c1ccc(Cl)cc1)O2` was tested, and the cytotoxicity call was “inactive”. For `CN(C)CCCNC(=O)C[C@H]1CC[C@H]2[C@@H](COC[C@H](O)CN2S(=O)(=O)c2ccc(F)cc2)O1`, the cytotoxicity call was “inactive”. With `CCC[C@@H](O)C#Cc1cnc2c(c1)C(=O)N([C@H](C)CO)C[C@H](C)[C@H](CN(C)S(=O)(=O)c1cccc(F)c1)O2` the cytotoxicity call was “inactive”. `O=C(c1cccnc1)N1CCOCC1` was tested, and the cytotoxicity call was “active”. With `Fc1ccc(Nc2ncnc3sc(-c4ccccc4)cc23)cc1` the cytotoxicity call was “inactive”. `COCCNC(=O)C[C@H]1CC[C@H]2[C@@H](COC[C@H](O)CN2C(=O)Nc2ccc3c(c2)OCO3)O1` was tested, and the cytotoxicity call was “inactive”. For `COc1cc(Nc2ncc(F)c(Nc3ccc4c(n3)N(COP(=O)(O)O)C(=O)C(C)(C)O4)n2)cc(OC)c1OC`, the cytotoxicity call was “active”. For `CCN1CCN(C2=C(NS(=O)(=O)c3ccc(Br)cc3)C(=O)c3ccccc3C2=O)CC1`, the cytotoxicity call was “active”. In the case of `C[C@@H]1CCCCO[C@@H](CN(C)Cc2ccc(C(F)(F)F)cc2)[C@H](C)CN([C@@H](C)CO)C(=O)c2cc(NC(=O)Nc3ccc(C(F)(F)F)cc3)ccc2O1`, the cytotoxicity call is reported as “inactive”. In the case of `COc1ccc(S(=O)(=O)N[C@H]2CC[C@@H](CCNC(=O)CN3CCOCC3)O[C@@H]2CO)cc1`, the cytotoxicity call is reported as “inactive”. In the case of `C=C(C)C(=O)N1CCC=CC1=O`, the cytotoxicity call is reported as “inactive”. `CC(C)(C)NC(=O)[C@@H]1C[C@@H]2CCCC[C@@H]2CN1C[C@@H](O)[C@H](Cc1ccccc1)NC(=O)[C@H](CC(N)=O)NC(=O)c1ccc2ccccc2n1` was tested, and the cytotoxicity call was “inactive”. For `C[C@H](CO)N1C[C@H](C)[C@@H](CN(C)C(=O)Nc2ccc(C(F)(F)F)cc2)Oc2ccc(NC(=O)Nc3ccc(C(F)(F)F)cc3)cc2CC1=O`, the cytotoxicity call was “active”. With `C[C@H]1COC(=O)[C@@H](Cc2ccc(F)cc2)CCC=CC[C@@H](CC(=O)N[C@H](CO)Cc2ccccc2)C(=O)N1` the cytotoxicity call was “inactive”. With `C[C@@H]1CN([C@H](C)CO)C(=O)c2cc(NS(=O)(=O)c3cn(C)cn3)ccc2O[C@@H]1CN(C)Cc1ccccc1` the cytotoxicity call was “inactive”. In the case of `NNS(=O)(=O)c1ccc(Oc2ccc(S(=O)(=O)NN)cc2)cc1`, the cytotoxicity call is reported as “active”. For `C[C@@H]1CN([C@H](C)CO)C(=O)c2cccc(NC(=O)Nc3cccc4ccccc34)c2O[C@@H]1CN(C)C(=O)NC1CCCCC1`, the cytotoxicity call was “inactive”. For `O=C(C[C@H]1C[C@H]2c3cc(NC(=O)c4ccc5c(c4)OCO5)ccc3O[C@H]2[C@@H](CO)O1)NCCc1ccccc1`, the cytotoxicity call was “inactive”. `O=C(C[C@H]1CC[C@@H]2NC[C@@H](O)COC[C@H]2O1)NCCN1CCCCC1` was tested, and the cytotoxicity call was “inactive”. `C[C@@H]1CN([C@@H](C)CO)C(=O)Cc2cc(NC(=O)Cc3ccccc3)ccc2O[C@H]1CN(C)S(=O)(=O)c1cccs1` was tested, and the cytotoxicity call was “inactive”. In the case of `Cc1noc(C)c1NC(=O)Nc1cccc2c1O[C@@H](CN(C)Cc1ccc(C(=O)Nc3ccccc3N)cc1)[C@H](C)CN([C@@H](C)CO)C2=O`, the cytotoxicity call is reported as “inactive”. With `C[C@@H]1CCCCO[C@H](CN(C)Cc2ccc3c(c2)OCO3)[C@@H](C)CN([C@@H](C)CO)C(=O)c2cc(NS(=O)(=O)c3ccc(F)cc3)ccc2O1` the cytotoxicity call was “active”. In the case of `C[C@@H]1CCCCO[C@@H](CN(C)Cc2ccc(C(=O)Nc3ccccc3N)cc2)[C@@H](C)CN([C@H](C)CO)C(=O)c2cc(NC(=O)CCC(F)(F)F)ccc2O1`, the cytotoxicity call is reported as “inactive”. In the case of `C[C@@H]1CCCCO[C@@H](CN(C)CC2CC2)[C@H](C)CN([C@H](C)CO)C(=O)c2cc(NC(=O)Nc3cccc4ccccc34)ccc2O1`, the cytotoxicity call is reported as “inactive”. In the case of `C[C@@H]1CN([C@H](C)CO)C(=O)Cc2cc(N(C)C)ccc2O[C@@H]1CN(C)S(=O)(=O)c1ccc(Cl)cc1`, the cytotoxicity call is reported as “inactive”. `CO[C@H]1CN(C)C(=O)c2cc(NS(C)(=O)=O)ccc2OC[C@H](C)N(C(=O)C2CCCCC2)C[C@@H]1C` was tested, and the cytotoxicity call was “inactive”. `C[C@H]1CCCCO[C@H](CN(C)C(=O)NC2CCCCC2)[C@@H](C)CN([C@@H](C)CO)C(=O)c2cc(NC(=O)CCC(F)(F)F)ccc2O1` was tested, and the cytotoxicity call was “inactive”. `C[C@H]1CN([C@@H](C)CO)C(=O)c2cc(NC(=O)CCN3CCOCC3)ccc2O[C@@H]1CN(C)C(=O)NC1CCCCC1` was tested, and the cytotoxicity call was “inactive”. `C[C@@H]1CN([C@H](C)CO)C(=O)Cc2cc(NC(=O)CCC(F)(F)F)ccc2O[C@H]1CN(C)Cc1ccc(Oc2ccccc2)cc1` was tested, and the cytotoxicity call was “active”. For `C[C@@H]1CN([C@H](C)CO)C(=O)Cc2cc(NC(=O)CCCCCC(=O)Nc3ccccc3N)ccc2O[C@H]1CN(C)Cc1ccc(Oc2ccccc2)cc1`, the cytotoxicity call was “inactive”. With `COc1cc(C(=O)O[C@H]2CC[C@@]3(C)[C@@H]4CC[C@H]5[C@]6(O)C[C@H](O)[C@@]7(O)[C@@H](CN8C[C@@H](C)CC[C@H]8[C@@]7(C)O)[C@]6(O)C[C@@]53O[C@@]24O)cc(OC)c1OC` the cytotoxicity call was “inactive”. `O=C(Nc1ccccc1)N1c2ccccc2CCc2ccccc21` was tested, and the cytotoxicity call was “inactive”. In the case of `c1cnc2ccc3ncccc3c2c1`, the cytotoxicity call is reported as “inactive”. `COc1ccc(NC(=O)Nc2ccc3c(c2)C(=O)N([C@@H](C)CO)C[C@H](C)[C@@H](CN(C)C(=O)Nc2ccccc2)OCCCC[C@H](C)O3)cc1` was tested, and the cytotoxicity call was “inactive”. For `CC(C)CC#Cc1cnc2c(c1)C(=O)N([C@@H](C)CO)C[C@@H](C)[C@H](CN(C)S(=O)(=O)c1cccs1)O2`, the cytotoxicity call was “inactive”. In the case of `C[C@@H]1CCCCO[C@@H](CN(C)C(=O)Cc2ccccc2)[C@@H](C)CN([C@H](C)CO)C(=O)c2cc(NC(=O)C3CCCCC3)ccc2O1`, the cytotoxicity call is reported as “inactive”. With `Cc1noc(C)c1S(=O)(=O)N(C)C[C@@H]1Oc2ccc(NC(=O)Cn3cnnn3)cc2CC(=O)N([C@@H](C)CO)C[C@@H]1C` the cytotoxicity call was “inactive”. For `COc1ccc([Si](C)(C)[C@H]2[C@H](CC(=O)N3Cc4ccccc4C[C@H]3CO)O[C@@]3(C(=O)N(Cc4cccc(N5C(=O)c6cccc7cccc5c67)c4)c4ccccc43)[C@@H]2C)cc1`, the cytotoxicity call was “active”. In the case of `Cc1ccc2c(c1)/C(=C/c1ccncc1)c1cc3ccccc3nc1-2`, the cytotoxicity call is reported as “active”.
